In PubChem BioAssay one finds IC50, inhibition and outcome data, which are given here for 39 molecules.

Activity calls are given as the source filed them. No rule for the calls is given here.

Tested on in the first assay: not listed separately
Kind of assay: Coupled enzyme confirmation of inhibitors against recombinant Mtb PanC (AID 375).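 As to inhibition: 0% = full reaction with vehicle and 100% = no enzyme background.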 Particulars: coupled enzyme assay; measured here: coupling enzymes IC50 repeat trials unless noted.
As to `Cc1ccccc1Cn1cc(NC(=O)c2noc3c2CC(C(C)(C)C)CC3)cn1` (centres undefined), the IC50 was greater than 100 µM.
On the same count and under the same terms, with `Cc1ccc(Cn2ccc(NC(=O)c3cc(-c4ccccc4)on3)n2)cc1` the figure was greater than 100 µM.
Still for that read-out and setting: as for `COc1cccc(-c2cc(C(=O)Nc3cc(C)n(Cc4ccc(Cl)cc4)n3)no2)c1`, the figure is greater than 100 µM.
Still for that read-out and setting: as for `Cc1ccc(Cn2ccc(NC(=O)c3cc(-c4cccs4)on3)n2)cc1`, the figure is greater than 100 µM.
In the case of `COc1ccc2c(c1)CCc1c(C(=O)Nc3ccn(Cc4ccc(C)cc4)n3)noc1-2`, the IC50 is greater than 100 µM.

For the next assay, the target named is Pantothenate synthetase (Mycobacterium tuberculosis (strain ATCC 25618 / H37Rv)) (UniProt P9WIL5). Described as above. To be noted: coupled enzyme assay; at 10 µM, stronger effect = higher value.
Sequence of Pantothenate synthetase (Mycobacterium tuberculosis (strain ATCC 25618 / H37Rv)) (P9WIL5 whole entry, looked up): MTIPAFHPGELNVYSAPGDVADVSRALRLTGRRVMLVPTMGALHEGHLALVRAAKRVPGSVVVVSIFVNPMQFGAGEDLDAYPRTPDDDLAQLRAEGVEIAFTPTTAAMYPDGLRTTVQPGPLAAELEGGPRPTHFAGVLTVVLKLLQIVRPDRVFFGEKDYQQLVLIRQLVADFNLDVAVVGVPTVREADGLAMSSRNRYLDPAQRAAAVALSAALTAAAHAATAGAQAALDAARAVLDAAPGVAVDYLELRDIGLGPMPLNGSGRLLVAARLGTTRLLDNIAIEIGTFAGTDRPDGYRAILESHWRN
Take `CCOC(=O)c1c(C)oc2ccc(NS(=O)(=O)c3ccc4c5c(cccc35)C(=O)N4)cc12`: the inhibition is 3% (inactive).
Take `Cc1ccc(Cn2ccc(NC(=O)c3cc(-c4ccc(Cl)cc4)on3)n2)cc1`: the outcome was inactive.
Same read-out and setting: with `Cc1ccc(Cn2ccc(NC(=O)c3cc(-c4ccco4)on3)n2)cc1` the entry was “inactive”.
As for `Cc1ccccc1Cn1nc(C)c(NC(=O)c2noc3c2CC(C(C)(C)C)CC3)c1C` (centres undefined), the result was inactive.
With `COc1ccc(-c2cc(C(F)(F)F)nc(SCCC(=O)N3CCOCC3)n2)cc1`, the inhibition was 1% (inactive).
On to `CC(C)CN(C(=O)c1ccc(=O)n(C)n1)c1nc2ccccc2s1`, for which the inhibition was 0% (inactive).
Still for that read-out and setting: with `Cc1cc(C(=O)Nc2cc(C)n(Cc3ccc(Cl)cc3)n2)no1` the figure was 3% (inactive).
In the case of `Cc1cc(NC(=O)c2noc3c2CCCC3)nn1Cc1ccc(Cl)cc1`, the result was inactive.
With `Cc1ccc(Cn2ccc(NC(=O)c3noc4c3CCCC4)n2)cc1`, the inhibition was 0% (inactive).
The same measure, in the same setting: as for `C=CCN1C(=O)CS/C1=N/c1nccs1`, the figure is 0% (inactive); as for `CCC(Sc1nc(-c2ccccc2)c(C#N)c(=O)[nH]1)C(=O)Nc1cc(C)on1` (centres undefined), 0% (inactive).
Turning to `Cc1ccc(Cn2ccc(NC(=O)c3cc(-c4ccc(F)cc4)on3)n2)cc1`, the result was inactive.
`Cc1ccc(Cn2ccc(NC(=O)c3cc(-c4cccc(Cl)c4)on3)n2)cc1`: the outcome was inactive.
Take `COc1ccc(-c2cc(C(=O)Nc3cc(C)n(Cc4ccc(Cl)cc4)n3)no2)cc1OC`: the outcome was inactive.
Regarding `Cc1ccccc1-n1c(=O)cc(NCc2ccc3c(c2)OCO3)[nH]c1=O`, the inhibition is 2% (inactive).
On the same count and under the same terms, with `CCCCCn1c(CN2CCN(c3cccc(Cl)c3)CC2)nc2c1c(=O)n(C)c(=O)n2C` the figure was 0% (inactive); with `O=C(NCc1ccc(F)cc1)c1cc2ccccn2n1`, 1% (inactive).
On the same count and under the same terms, with `O=S(=O)(Nc1ccc(Cc2ccncc2)cc1)N1CCCC1` the figure was 0% (inactive); with `CCN(CC(=O)Nc1ccc(S(N)(=O)=O)cc1)S(=O)(=O)c1cc(C)ccc1OC`, 6% (inactive).
Consider `Cc1ccc(Cn2ccc(NC(=O)c3cc(-c4ccc(Br)cc4)on3)n2)cc1`, for which the result was inactive.
Still for that read-out and setting: as for `COc1ccc2c(c1)CCc1c(C(=O)Nc3cc(C)n(Cc4ccc(Cl)cc4)n3)noc1-2`, the entry is “inactive”; as for `Cc1ccc(Cn2ccc(NC(=O)c3noc4c3CCCCC4)n2)cc1`, “inactive”.
For `COc1ccc2c(c1)CCc1c(C(=O)N3CCCc4ccccc43)noc1-2`, the inhibition is 4% (inactive).
As for `COc1cccc(C2=Nn3c(nnc3-c3ccccc3O)SC2)c1`, the inhibition was 1% (inactive).
As for `CN(C)CCOC(C)(c1ccccc1)c1ccccn1` (centres undefined), the inhibition was 0% (inactive).
With `Cc1cc(NC(=O)c2cc(-c3cccs3)on2)nn1Cc1ccc(Cl)cc1`, the result was inactive.
Same read-out and setting: as for `COc1ccccc1-c1cc(C(=O)Nc2cc(C)n(Cc3ccc(Cl)cc3)n2)no1`, the entry is “inactive”.
On to `CCc1ccc2nc(NC(=O)CSCc3c(C)noc3C)sc2c1`, for which the inhibition is 6% (inactive).
As for `Cc1cc(NC(=O)c2noc3c2CCCCC3)nn1Cc1ccc(Cl)cc1`, the result was inactive.
As to `Cc1ccccc1OCc1nnc(SCC(=O)NCc2ccccc2)n1C`, the inhibition is 0% (inactive).
On the same count and under the same terms, with `Cc1ccc(-c2nnc(N(C)C(=O)c3ccccn3)s2)cn1` the figure was 0% (inactive).
As for `Cc1ccccc1Cn1cc(NC(=O)c2noc3c2CC(C(C)(C)C)CC3)cn1` (centres undefined), the outcome was active.
Turning to `COc1ccc(Cn2nnnc2C(c2cc3cc(C)cc(C)c3[nH]c2=O)N2CCOCC2)cc1` (centres undefined), the inhibition is 0% (inactive).
In the case of `Cc1ccc(Cn2ccc(NC(=O)c3cc(-c4ccccc4)on3)n2)cc1`, the outcome was inactive.
With `COc1ccccc1N1CCN(C(=O)c2oc3cc(C)c(C)cc3c2C)CC1`, the inhibition is 0% (inactive).
Same read-out and setting: with `COc1cccc(-c2cc(C(=O)Nc3cc(C)n(Cc4ccc(Cl)cc4)n3)no2)c1` the figure was 0% (inactive).
Same read-out and setting: as for `Cc1ccc(Cn2ccc(NC(=O)c3cc(-c4cccs4)on3)n2)cc1`, the figure is 3% (inactive); as for `CC(C)(C)n1ncc2c(=O)n(CC(=O)NCc3ccco3)cnc21`, 11% (inactive).
Regarding `COc1ccc2c(c1)CCc1c(C(=O)Nc3ccn(Cc4ccc(C)cc4)n3)noc1-2`, the outcome was inactive.
